Test [1] concerns the target T1, Serine/threonine-protein kinase D2 (Homo sapiens) (UniProt Q9BZL6).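 Further: mean value of PRKD2 inhibition, from the GSK PKIS screening panel.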
T1 sequence (whole entry): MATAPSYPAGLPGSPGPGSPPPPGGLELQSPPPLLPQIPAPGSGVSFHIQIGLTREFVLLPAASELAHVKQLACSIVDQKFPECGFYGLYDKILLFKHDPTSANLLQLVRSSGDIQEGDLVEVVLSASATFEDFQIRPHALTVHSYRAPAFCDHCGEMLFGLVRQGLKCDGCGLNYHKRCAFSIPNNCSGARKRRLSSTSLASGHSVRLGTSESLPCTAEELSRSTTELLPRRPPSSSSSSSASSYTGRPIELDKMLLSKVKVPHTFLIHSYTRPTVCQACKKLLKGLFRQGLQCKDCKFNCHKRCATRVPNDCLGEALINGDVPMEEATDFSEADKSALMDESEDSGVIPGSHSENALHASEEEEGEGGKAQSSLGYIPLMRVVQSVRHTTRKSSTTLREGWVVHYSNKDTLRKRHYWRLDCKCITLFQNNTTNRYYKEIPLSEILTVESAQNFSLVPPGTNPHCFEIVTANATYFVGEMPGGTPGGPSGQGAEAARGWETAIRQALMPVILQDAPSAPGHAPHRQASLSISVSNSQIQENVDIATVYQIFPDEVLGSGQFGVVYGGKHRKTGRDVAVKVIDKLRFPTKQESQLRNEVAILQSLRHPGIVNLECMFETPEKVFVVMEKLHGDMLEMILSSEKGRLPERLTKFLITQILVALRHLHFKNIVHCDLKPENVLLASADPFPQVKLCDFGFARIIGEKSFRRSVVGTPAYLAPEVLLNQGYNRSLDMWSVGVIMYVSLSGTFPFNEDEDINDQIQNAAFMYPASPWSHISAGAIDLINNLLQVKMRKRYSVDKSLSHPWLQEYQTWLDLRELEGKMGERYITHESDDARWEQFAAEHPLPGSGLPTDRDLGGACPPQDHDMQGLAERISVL
The note with it: at 1 µM.

The target in test [2] is T2, Serine/threonine-protein kinase D3 (Homo sapiens) (UniProt O94806).
T2 sequence (whole entry): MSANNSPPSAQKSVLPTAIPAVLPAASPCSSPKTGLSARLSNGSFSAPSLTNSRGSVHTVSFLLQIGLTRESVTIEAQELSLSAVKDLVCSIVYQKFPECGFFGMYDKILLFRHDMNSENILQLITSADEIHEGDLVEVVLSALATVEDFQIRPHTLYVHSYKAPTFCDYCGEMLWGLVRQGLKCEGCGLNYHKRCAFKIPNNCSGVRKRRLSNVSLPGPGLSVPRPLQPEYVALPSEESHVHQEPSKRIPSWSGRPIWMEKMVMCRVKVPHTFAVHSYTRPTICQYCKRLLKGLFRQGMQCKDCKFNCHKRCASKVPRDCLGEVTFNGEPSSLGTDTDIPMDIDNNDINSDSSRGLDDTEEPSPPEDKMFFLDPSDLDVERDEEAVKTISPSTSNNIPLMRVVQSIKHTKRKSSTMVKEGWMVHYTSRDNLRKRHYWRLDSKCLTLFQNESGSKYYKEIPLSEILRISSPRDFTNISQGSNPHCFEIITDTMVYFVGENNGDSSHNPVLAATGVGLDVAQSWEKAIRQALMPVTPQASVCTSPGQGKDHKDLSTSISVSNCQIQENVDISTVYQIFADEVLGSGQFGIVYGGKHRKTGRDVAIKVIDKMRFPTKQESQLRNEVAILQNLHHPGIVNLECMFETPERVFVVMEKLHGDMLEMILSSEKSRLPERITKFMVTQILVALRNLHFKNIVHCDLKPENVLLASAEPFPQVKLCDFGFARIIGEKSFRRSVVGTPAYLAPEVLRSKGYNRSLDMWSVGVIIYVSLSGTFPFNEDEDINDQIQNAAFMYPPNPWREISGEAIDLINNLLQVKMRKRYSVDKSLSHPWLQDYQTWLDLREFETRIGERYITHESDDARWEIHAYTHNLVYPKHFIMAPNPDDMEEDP
The note with it: at 0.1 µM.

Test [3] addresses T2, Serine/threonine-protein kinase D3 (Homo sapiens). The note with it: at 1 µM.
In test [4] the target is T3, cGMP-dependent protein kinase 1 (Homo sapiens) (UniProt Q13976).
T3 sequence (whole entry): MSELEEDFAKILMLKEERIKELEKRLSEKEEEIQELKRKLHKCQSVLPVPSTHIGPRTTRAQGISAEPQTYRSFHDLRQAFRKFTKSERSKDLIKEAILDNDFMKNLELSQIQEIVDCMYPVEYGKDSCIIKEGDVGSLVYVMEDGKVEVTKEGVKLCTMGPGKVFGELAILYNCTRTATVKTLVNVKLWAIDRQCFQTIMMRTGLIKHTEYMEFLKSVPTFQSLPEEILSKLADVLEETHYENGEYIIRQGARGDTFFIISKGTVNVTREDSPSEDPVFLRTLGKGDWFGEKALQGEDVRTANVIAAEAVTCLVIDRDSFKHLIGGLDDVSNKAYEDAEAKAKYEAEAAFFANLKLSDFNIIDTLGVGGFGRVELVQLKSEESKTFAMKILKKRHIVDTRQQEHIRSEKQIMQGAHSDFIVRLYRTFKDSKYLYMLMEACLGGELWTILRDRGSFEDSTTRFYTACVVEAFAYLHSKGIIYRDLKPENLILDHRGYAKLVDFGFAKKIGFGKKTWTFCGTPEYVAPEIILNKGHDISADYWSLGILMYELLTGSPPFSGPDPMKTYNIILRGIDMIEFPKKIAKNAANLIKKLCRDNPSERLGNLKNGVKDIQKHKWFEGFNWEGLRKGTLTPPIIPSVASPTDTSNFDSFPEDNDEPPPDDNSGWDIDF
The note with it: at 0.1 µM.

Test [5] addresses T3, cGMP-dependent protein kinase 1 (Homo sapiens). The settings on record: at 1 µM.
Test [6] addresses T4, cGMP-dependent protein kinase 2 (Homo sapiens) (UniProt Q13237).
T4 sequence (whole entry): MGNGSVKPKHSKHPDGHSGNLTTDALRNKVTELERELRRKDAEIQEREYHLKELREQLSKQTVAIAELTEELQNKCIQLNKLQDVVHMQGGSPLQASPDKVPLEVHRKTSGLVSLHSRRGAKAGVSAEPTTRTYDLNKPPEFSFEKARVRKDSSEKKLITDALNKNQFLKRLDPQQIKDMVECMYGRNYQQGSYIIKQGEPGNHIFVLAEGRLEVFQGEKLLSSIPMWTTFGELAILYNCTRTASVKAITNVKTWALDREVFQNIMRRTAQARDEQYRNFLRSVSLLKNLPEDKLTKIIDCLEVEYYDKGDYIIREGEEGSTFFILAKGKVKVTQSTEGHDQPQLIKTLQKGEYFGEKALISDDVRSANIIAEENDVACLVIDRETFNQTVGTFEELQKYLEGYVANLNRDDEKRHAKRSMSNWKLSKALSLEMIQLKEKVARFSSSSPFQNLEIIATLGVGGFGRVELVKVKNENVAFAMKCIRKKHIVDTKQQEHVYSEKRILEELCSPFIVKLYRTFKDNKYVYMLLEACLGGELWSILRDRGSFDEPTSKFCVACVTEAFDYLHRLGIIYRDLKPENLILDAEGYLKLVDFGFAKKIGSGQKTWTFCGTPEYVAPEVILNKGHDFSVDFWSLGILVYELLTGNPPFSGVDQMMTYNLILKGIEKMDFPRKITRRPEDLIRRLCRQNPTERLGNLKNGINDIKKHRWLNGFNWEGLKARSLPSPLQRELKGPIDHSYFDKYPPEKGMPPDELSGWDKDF
The settings on record: at 0.1 µM.

The target in test [7] is T4, cGMP-dependent protein kinase 2 (Homo sapiens). The settings on record: at 1 µM.
The target of test [8] is T5, cAMP-dependent protein kinase catalytic subunit PRKX (Homo sapiens) (UniProt P51817).
T5 sequence (whole entry): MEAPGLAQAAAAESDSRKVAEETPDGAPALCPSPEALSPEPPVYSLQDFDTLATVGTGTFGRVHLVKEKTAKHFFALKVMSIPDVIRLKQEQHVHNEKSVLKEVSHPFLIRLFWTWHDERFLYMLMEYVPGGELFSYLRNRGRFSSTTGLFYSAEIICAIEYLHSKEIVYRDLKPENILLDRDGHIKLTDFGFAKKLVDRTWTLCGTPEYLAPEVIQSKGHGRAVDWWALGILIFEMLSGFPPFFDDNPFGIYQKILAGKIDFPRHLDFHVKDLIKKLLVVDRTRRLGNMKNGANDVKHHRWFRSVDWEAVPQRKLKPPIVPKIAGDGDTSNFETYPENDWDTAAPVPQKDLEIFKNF
The settings on record: at 0.1 µM.

Test [9] deals with T5, cAMP-dependent protein kinase catalytic subunit PRKX (Homo sapiens). The note with it: at 1 µM.
Test [10] addresses Rho-associated protein kinase 1 (Homo sapiens) (UniProt Q13464). The note with it: at 0.1 µM.
Test [11] shares this target. The settings on record: at 1 µM.
The target of test [12] is Rho-associated protein kinase 2 (Homo sapiens) (UniProt O75116). The note with it: at 0.1 µM.
For test [13] the target is unchanged. The note with it: at 1 µM.
Test [14] deals with Ribosomal protein S6 kinase alpha-1 (Homo sapiens) (UniProt Q15418). The settings on record: at 0.1 µM.
For test [15] the target is unchanged. The settings on record: at 1 µM.
Test [16] has as its target Ribosomal protein S6 kinase alpha-3 (Homo sapiens) (UniProt P51812). The note with it: at 0.1 µM.
The target is the same in test [17]. The note with it: at 1 µM.
Test [18] concerns the target Ribosomal protein S6 kinase alpha-2 (Homo sapiens) (UniProt Q15349). The settings on record: at 0.1 µM.
The target is the same in test [19]. The note with it: at 1 µM.
For test [20], the target named is Ribosomal protein S6 kinase alpha-6 (Homo sapiens) (UniProt Q9UK32). The note with it: at 0.1 µM.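 Further: reported value is the mean inhibition of RSK4, from the GSK PKIS kinase inhibitor screen.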
Chain of Ribosomal protein S6 kinase alpha-6 (Homo sapiens) (Q9UK32 whole entry): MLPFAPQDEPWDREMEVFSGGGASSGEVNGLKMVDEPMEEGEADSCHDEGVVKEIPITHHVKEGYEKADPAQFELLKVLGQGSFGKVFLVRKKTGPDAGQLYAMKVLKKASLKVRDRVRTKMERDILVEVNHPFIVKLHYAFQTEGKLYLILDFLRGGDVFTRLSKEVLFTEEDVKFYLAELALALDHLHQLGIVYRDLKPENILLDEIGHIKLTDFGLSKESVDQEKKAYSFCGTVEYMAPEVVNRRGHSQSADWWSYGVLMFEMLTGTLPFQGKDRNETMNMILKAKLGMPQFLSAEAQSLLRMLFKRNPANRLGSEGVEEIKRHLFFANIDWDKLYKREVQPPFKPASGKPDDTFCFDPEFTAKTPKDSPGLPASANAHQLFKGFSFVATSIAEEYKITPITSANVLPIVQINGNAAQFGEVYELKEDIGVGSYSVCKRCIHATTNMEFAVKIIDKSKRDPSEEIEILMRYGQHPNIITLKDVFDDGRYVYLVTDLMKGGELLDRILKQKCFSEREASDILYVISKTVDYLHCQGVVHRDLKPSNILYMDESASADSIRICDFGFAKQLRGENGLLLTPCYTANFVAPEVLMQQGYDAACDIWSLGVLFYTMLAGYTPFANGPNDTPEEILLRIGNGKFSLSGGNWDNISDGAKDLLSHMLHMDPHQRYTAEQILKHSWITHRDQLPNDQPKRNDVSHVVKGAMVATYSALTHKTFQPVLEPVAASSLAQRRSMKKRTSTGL

Chain of Ribosomal protein S6 kinase alpha-1 (Homo sapiens) (Q15418 whole entry): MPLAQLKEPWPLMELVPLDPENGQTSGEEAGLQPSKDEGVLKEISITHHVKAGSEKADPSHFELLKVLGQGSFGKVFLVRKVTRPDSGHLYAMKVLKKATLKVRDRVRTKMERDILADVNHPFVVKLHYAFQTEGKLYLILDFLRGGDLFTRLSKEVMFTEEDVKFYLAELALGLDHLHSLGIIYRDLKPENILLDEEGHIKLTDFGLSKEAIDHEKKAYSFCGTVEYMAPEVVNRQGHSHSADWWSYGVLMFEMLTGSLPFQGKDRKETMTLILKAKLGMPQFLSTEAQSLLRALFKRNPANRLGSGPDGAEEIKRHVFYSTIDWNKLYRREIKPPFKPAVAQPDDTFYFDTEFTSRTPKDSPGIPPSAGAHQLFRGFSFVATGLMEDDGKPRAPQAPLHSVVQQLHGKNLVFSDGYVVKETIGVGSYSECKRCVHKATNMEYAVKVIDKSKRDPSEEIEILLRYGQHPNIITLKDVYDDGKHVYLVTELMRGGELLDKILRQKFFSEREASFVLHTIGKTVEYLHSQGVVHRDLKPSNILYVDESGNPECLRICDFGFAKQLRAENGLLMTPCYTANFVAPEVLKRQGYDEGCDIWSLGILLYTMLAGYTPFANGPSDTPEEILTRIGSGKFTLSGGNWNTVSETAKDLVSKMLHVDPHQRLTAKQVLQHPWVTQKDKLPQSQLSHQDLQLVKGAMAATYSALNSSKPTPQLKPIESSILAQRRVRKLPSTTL
Chain of Rho-associated protein kinase 2 (Homo sapiens) (O75116 whole entry, looked up): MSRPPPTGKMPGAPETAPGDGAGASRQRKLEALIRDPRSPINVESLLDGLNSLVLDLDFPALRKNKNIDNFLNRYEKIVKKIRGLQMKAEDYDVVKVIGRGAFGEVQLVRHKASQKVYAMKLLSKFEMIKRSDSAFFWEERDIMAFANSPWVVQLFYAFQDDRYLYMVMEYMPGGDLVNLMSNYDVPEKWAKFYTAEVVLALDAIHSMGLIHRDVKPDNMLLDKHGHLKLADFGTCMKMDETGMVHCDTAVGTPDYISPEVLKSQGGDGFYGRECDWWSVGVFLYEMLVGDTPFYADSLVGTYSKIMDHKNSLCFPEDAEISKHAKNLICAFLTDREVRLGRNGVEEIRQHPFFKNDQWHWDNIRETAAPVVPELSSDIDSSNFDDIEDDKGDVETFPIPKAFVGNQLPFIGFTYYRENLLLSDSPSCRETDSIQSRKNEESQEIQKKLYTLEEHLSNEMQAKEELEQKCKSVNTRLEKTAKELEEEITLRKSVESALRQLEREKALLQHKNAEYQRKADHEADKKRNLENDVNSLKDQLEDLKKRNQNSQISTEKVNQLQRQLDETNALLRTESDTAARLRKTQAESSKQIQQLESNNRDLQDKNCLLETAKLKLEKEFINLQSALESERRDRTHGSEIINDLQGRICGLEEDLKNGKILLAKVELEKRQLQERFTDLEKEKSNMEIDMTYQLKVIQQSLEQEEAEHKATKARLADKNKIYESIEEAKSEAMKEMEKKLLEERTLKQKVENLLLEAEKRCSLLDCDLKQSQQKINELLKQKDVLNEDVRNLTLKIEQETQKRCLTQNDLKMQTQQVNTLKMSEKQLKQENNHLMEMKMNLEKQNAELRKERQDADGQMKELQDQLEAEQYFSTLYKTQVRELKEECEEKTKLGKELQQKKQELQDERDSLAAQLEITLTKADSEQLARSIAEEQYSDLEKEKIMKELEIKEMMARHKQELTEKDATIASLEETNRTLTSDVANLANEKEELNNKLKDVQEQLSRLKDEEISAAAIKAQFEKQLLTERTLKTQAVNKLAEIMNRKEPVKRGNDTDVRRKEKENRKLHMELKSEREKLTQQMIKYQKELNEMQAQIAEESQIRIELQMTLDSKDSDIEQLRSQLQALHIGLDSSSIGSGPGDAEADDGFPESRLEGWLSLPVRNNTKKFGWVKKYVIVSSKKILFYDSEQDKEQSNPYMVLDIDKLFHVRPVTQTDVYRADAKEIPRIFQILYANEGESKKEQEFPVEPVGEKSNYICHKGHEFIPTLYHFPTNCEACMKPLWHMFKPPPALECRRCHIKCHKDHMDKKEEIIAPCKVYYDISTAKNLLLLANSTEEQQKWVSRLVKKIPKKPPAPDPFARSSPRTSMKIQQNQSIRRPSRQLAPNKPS
Chain of Ribosomal protein S6 kinase alpha-2 (Homo sapiens) (Q15349 whole entry): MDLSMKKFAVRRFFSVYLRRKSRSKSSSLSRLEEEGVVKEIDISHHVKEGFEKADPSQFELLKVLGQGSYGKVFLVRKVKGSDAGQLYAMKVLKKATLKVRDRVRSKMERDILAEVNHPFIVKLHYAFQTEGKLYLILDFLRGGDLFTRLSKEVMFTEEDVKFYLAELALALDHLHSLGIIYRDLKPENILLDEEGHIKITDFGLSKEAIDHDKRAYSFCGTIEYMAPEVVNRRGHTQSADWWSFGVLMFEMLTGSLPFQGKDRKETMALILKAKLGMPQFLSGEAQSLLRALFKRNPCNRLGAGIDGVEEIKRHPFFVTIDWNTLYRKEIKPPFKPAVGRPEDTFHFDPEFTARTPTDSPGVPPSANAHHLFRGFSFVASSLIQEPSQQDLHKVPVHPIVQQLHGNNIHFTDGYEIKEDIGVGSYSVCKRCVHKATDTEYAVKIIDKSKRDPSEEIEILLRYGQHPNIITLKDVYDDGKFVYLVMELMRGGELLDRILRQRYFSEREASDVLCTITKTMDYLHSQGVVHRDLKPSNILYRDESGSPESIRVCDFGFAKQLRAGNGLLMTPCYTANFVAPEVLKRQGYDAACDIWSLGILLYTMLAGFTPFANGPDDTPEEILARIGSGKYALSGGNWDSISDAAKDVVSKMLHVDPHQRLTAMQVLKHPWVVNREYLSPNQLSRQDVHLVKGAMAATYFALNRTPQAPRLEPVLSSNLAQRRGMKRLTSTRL
Chain of Ribosomal protein S6 kinase alpha-3 (Homo sapiens) (P51812 whole entry): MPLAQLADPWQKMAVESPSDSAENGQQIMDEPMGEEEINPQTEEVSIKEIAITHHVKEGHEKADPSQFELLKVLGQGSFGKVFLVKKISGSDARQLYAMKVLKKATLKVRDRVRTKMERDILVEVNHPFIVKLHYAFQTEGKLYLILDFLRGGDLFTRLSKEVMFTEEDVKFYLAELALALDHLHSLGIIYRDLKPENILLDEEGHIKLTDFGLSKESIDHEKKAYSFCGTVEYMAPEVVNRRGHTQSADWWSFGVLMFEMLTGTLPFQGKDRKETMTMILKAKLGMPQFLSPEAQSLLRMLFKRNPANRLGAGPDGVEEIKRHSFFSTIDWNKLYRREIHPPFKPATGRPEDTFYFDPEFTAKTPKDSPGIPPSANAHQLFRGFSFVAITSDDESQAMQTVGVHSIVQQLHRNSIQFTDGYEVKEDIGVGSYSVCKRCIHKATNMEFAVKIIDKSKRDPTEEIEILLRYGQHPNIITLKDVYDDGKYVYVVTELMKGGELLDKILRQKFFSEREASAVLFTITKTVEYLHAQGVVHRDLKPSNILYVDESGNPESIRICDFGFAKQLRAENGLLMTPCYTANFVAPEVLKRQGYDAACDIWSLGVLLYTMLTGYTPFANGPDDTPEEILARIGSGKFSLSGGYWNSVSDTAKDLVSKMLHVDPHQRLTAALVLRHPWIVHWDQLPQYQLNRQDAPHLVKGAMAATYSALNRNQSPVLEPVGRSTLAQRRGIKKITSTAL

A word on the inhibition: it is the change of the read-out against control, counted positive when it falls. For `Nc1nc(-c2ccccn2)c(-c2ccc3ncccc3n2)s1`, the inhibition in test [1] worked out at 3.27%; in test [2], 3.61%; in test [3], 3.13%; in [4] it was 0.89%; in test [5] it was 3.86%; in test [6] it was 1.67%. For the same compound, the inhibition in test [7] came to 6%; in test [8], 1.03%; in test [9], 1.92%; in test [10], 0.46%; in test [11], 2.15%; in [12], 2.83%. Also, the inhibition in [13] came to 6.38%; in [14], 1.17%; in test [15] it was 3.4%; in [16], 0.06%; in test [17], 1.07%; in test [18], 1.71%. Further, the inhibition in test [19] turned out to be 1.96%; in test [20] it was 0.91%.
For the compound `CCN1CCC(CC(=O)Nc2n[nH]c3nc(-c4cccs4)c(Br)cc23)CC1`, the inhibition was -1.32% in test [1]; -2.16% in test [2]; -0.88% in test [3]; -1.47% in [4]; -0.36% in [5]; -0.23% in test [6]. The inhibition is 1.17% in test [7]; -0.98% in [8]; 0.48% in test [9]; 0.12% in test [10]; -0.45% in test [11]; -0.91% in test [12]. Moreover, the inhibition in test [13] was 0.3%; in test [14], -1.31%; in [15] it was -0.49%; in test [16], -0.78%; in test [17], -0.3%; in [18] it was -1.79%. The inhibition is 0.38% in test [19] and -1.6% in test [20].
For `O=C1NC(=O)C(c2ccccc2Cl)=C1Nc1cccc(O)c1`, the inhibition in [1] came to 2.71%; in test [2] it was 2.73%; in test [3], 2.86%; in test [4], 2.17%; in test [5], 3.29%; in [6] it was 1.54%. In addition, the inhibition in [7] came out at 4.57%; in test [8], 2.14%; in test [9] it was 4.07%; in [10] it was 3.29%; in test [11] it was 4.61%; in test [12] it was 6.16%. Besides, the inhibition in [13] came to 3.66%; in [14] it was 1.82%; in test [15] it was 4.3%; in test [16], 1.65%; in test [17], 4.49%; in test [18], 2.1%. In addition, the figures for the inhibition in test [19] and in test [20] were 6.19% and 0.75%, respectively.
For the compound `Cc1cc(O)cc(C)c1/C=C/c1cncc(-c2nn[nH]n2)c1`, the inhibition in test [1] was 4.1%; in test [2], 2.66%; in [3], 4.77%; in test [4], 2.15%; in test [5], 4.8%; in test [6], 2.47%. Moreover, the inhibition was 3.8% in test [7]; 1.59% in [8]; 1.75% in test [9]; 1.38% in [10]; 1.86% in test [11]; 2.66% in test [12]. For the same compound, the inhibition was 2.33% in [13]; 2.97% in [14]; 1% in [15]; 1.94% in [16]; 1.24% in test [17]; 3.53% in test [18]. Moreover, the results for the inhibition in test [19] and in test [20] were 3.85% and 2.1%, respectively.

Source of the values: ChEMBL document CHEMBL1961873, “Compounds: GSK PKIS; Assays: Nanosyn kinase panel” (2012).
